CASP6 VEID inh = caspase-6 (human) enzyme inhibition; P55212; inhibition, % at 12.5 µM; purified caspase-6, Z-VEID-R110 cleavage fluorescence; 350,000 tested, 0.53% active;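 active = mean inhibition across replicates at least about 35%, with every replicate also reaching that limit, limit read from the data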
Target sequence (P55212 24-179 limits assumed): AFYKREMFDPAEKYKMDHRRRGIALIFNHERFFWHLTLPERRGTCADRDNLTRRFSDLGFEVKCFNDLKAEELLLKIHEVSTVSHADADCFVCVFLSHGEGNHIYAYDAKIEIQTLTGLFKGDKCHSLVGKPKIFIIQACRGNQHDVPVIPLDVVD
Target sequence (P55212 194-293 limits assumed): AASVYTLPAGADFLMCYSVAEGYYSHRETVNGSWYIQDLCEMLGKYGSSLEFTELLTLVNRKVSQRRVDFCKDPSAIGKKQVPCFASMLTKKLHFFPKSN
NSD2 inh = inhibitors of human histone methyltransferase NSD2; 310,000 tested, 0.54% active; AID 743445; inhibition, % at 12.5 µM; NSD2 peptide methylation, AlphaScreen, 120 min; in the data active = inhibition above about 50%
PfHsp90 set2 = growth inhibition of yeast expressing Plasmodium Hsp90. inhibition, % at 9.4 µM. 310,000 tested, 0.32% active. S. cerevisiae expressing PfHsp90, BacTiter-Glo ATP, 48 h; yeast lacking PDR1 and PDR3 efflux regulators;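 active = every replicate shows inhibition above about 80%, whatever the replicate mean, limit read from the data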
SIRT5 inh = sirtuin-5 (human) deacylase inhibition; Purified SirT5, succinyl-peptide AMC, trypsin-coupled fluorescence; Q9NXA8; AID 652115; 330,000 tested, 1.1% active; inhibition, % at 15 µM; in the data active = inhibition above about 15%
Target sequence (Q9NXA8 whole entry, looked up): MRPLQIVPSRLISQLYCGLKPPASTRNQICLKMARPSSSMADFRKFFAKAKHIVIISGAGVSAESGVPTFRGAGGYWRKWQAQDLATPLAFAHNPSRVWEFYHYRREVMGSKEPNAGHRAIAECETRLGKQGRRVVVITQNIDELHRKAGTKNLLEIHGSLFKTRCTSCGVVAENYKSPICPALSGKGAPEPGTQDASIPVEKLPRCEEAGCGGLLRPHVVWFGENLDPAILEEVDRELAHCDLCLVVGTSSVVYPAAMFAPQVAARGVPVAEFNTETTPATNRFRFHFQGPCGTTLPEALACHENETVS
ARNT-TACC3 inh = disrupts binding between human ARNT and TACC3; Q9Y6A5; AlphaScreen His-ARNT PAS-B/GST-TACC3 binding, luminescence; TACC3 fragment carries E629A point mutation; inhibition, % at 9.99 µM; 390,000 tested, 0.66% active;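 active = mean inhibition of replicates at least 50% and at least half of replicates each reaching 50%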
A number is an active result; – = inactive; · = no result given; ! = not active in a repeat. This is a sample that favours compounds with a hit; in the whole collection about 2.1% have one here.

SMILES | CASP6 VEID inh | NSD2 inh | PfHsp90 set2 | SIRT5 inh | ARNT-TACC3 inh
CCCN1[C@@H]2c3ccc(-c4cccc(F)c4)c(=O)n3C[C@H]1[C@H](CO)[C@H]2C(=O)NCC1CC1 | – | · | · | – | –
O=C(O)C1=C[C@H](c2coc3ccccc3c2=O)C[C@H](OCCCCO)O1 | – | · | – | 16! | –
COCC(=O)Nc1ccc2c(c1)[C@H]1C[C@@H](CC(=O)OC)O[C@H](CO)[C@H]1O2 | · | · | · | · | –
COc1cccc(S(=O)(=O)N[C@@H]2CC[C@H](CC(=O)NCc3ccccc3)O[C@@H]2CO)c1 | – | · | · | – | –
COc1ccc(C2=Nn3c(nnc3-c3ccc(OC)cc3)SC2)cc1 | · | – | – | · | –
O=C1CC(=O)NC(SCC(=O)Nc2ccccc2[N+](=O)[O-])=N1 | 41 | · | – | – | –
CCC(=O)N1CC2(C1)[C@@H](c1ccccc1)[C@@H](CO)N2CCC(F)(F)F | – | · | · | – | ·
COc1ccccc1NC(=O)CCC(=O)O | · | – | · | · | –
CO[C@@H]1CN(C)C(=O)c2cc(NS(C)(=O)=O)ccc2OC[C@H](C)N(C(=O)C2CCCC2)C[C@@H]1C | – | · | · | – | –
O=C(O)c1cccc(NN=C2c3ccccc3-c3ccccc32)c1 | – | – | 106 | – | –
CCc1ccc(S(=O)(=O)Nc2ccc(O)c3ccccc23)cc1 | – | – | – | – | –
COc1ccc(S(=O)(=O)N(C)C[C@H]2OCCCC[C@@H](C)Oc3ccc(NS(C)(=O)=O)cc3C(=O)N([C@@H](C)CO)C[C@@H]2C)cc1 | – | · | · | – | –
COc1cc(CNCc2ccccn2)ccc1OCC(=O)NC(C)(C)C | · | – | – | · | 82.0
COc1ccc(-c2ccc3c(c2)[C@@H]2[C@@H](CCN2S(=O)(=O)c2ccc(F)cc2)[C@H](CO)N3C)cc1 | – | · | · | 16 | ·
NC(=O)c1ccc(N=Cc2ccc([N+](=O)[O-])s2)cc1 | – | – | 104.4 | – | –
Cn1cnc(S(=O)(=O)N[C@@H]2C=C[C@H](CC(=O)NCC3CCCCC3)O[C@H]2CO)c1 | – | · | · | – | –
Cc1c(C)c2c(OCC(=O)N3CCC[C@H]3C(=O)O)cc3c(c2oc1=O)CCC(C)(C)O3 | – | · | – | – | 128
Nc1nc(C(F)(F)F)cc(=O)[nH]1 | – | – | – | – | –
C[C@@H]1CN([C@H](C)CO)C(=O)Cc2cc(NS(=O)(=O)c3cccs3)ccc2O[C@H]1CN(C)CC1CC1 | – | · | · | – | –
COc1ccccc1OCC(=O)N/N=C/c1cccc2cccnc12 | – | – | – | – | 78
C[C@H](CO)N1C[C@H](C)[C@H](CN(C)Cc2ccc(-c3ccccc3)cc2)Oc2ncc(C#CCN(C)C)cc2C1=O | – | · | · | – | –
COc1ccc(S(=O)(=O)N(C)C[C@H]2OCCCC[C@@H](C)Oc3ccc(NS(=O)(=O)c4ccc(F)cc4)cc3C(=O)N([C@@H](C)CO)C[C@H]2C)cc1 | – | · | · | 18 | –
COc1ccc(OC)c(CN2CCN(CCCc3ccccc3)C(CCO)C2)c1 (stereo unspecified) | – | – | – | – | –
C[C@H](CO)N1C[C@H](C)[C@@H](CN(C)S(=O)(=O)c2ccc(F)cc2)Oc2ccc(NC(=O)c3ccncc3)cc2CC1=O | – | · | · | – | –
Cc1nnc(NC(=O)CSc2nnc(CNC(=O)c3ccccc3)o2)s1 | – | – | – | – | –
SMILES | CASP6 VEID inh | NSD2 inh | PfHsp90 set2 | SIRT5 inh | ARNT-TACC3 inh
CCC(=O)N(C)C[C@@H]1Oc2cc(-c3ccccc3)ccc2S(=O)(=O)N([C@H](C)CO)C[C@H]1C | – | · | · | – | –
COc1ccc(NC(=O)CSc2cccc3cccnc23)c(OC)c1 | – | – | – | – | –
CSC(=S)NN=C(C)c1cccc(C)n1 | – | – | 105 | – | 59
COc1ccc(C2c3c(nc[nH]c3=O)Oc3nc[nH]c(=O)c32)cc1 | · | · | – | · | –
O=C(CC1CC1)N1[C@H](CO)[C@H]2c3ccccc3N(S(=O)(=O)c3ccccc3)C[C@H]21 | – | · | · | – | –
CCOC(=O)CSc1nc2cc(OCC)ccc2cc1C#N | – | – | – | 21 | –
C/C=C(\C)C(=O)OC1CC(C)(C)C[C@H]2C3=CC[C@@H]4[C@@]5(C)CCC(O[C@@H]6O[C@@H](C(=O)O)[C@@H](O)C(O[C@@H]7OC[C@H](O)[C@@H](O)[C@@H]7O[C@@H]7OC(CO)C(O)[C@@H](O)[C@@H]7O)C6O[C@@H]6OC(CO)C(O)C(O)C6O)[C@@](C)(CO)[C@@H]5CC[C@]4(C)[C@]3(C)CC(O)[C@@]12CO (stereo partly specified) | 58.5 | · | – | – | –
O=C(O)COn1c(-c2ccccc2)nc2ccc([N+](=O)[O-])cc21 | 43 | – | – | – | ·
Oc1ccc2ccccc2c1C=NC12CN3CCN(CN(C3)C1)C2 | · | 113 | · | · | 67
C[C@H]1CN([C@@H](C)CO)C(=O)c2cccc(NC(=O)c3ccncc3)c2O[C@@H]1CN(C)C(=O)Nc1ccc(C(F)(F)F)cc1 | – | · | · | – | –
c1ccc(-c2nn[nH]n2)cc1 | – | – | – | – | –
O=C1C(=Cc2cn(-c3ccccc3)nc2-c2ccc(OCc3ccc(Cl)cc3)cc2)SC(=S)N1CCS(=O)(=O)O | 46.0 | · | · | 36.6 | ·
Cc1nnc(-c2ccc(Cl)cc2)nc1NCCN(C)C | – | – | – | 18 | –
C[C@H](CO)N1C[C@H](C)[C@@H](CN(C)C(=O)c2ccncc2)OCCCC[C@H](C)Oc2ccc(NS(=O)(=O)c3ccccc3)cc2C1=O | – | · | · | – | –
CN1CCN(c2nc(-c3ccc(Br)cc3)nnc2-c2ccccc2)CC1 | · | · | · | · | –
Cc1ccc(C(C(=O)NC(C)(C)C)N(C(=O)CCC(=O)Nc2ccccn2)c2ccccc2F)cc1 (stereo unspecified) | – | – | – | 19.1 | –
Cc1ccc(-c2ccc3c(c2)O[C@H](CN(C)Cc2cccnc2)[C@H](C)CN([C@H](C)CO)S3(=O)=O)cc1 | – | · | · | 18.1 | –
COC/C=C/C1=CC2=CC(=O)C(C)(OC(=O)C3CCCC3)C(=O)C2=CO1 (stereo unspecified) | 36 | · | – | · | –
CCCC(=O)N1CCCC1(C)C(=O)Nc1ccc2c(c1)CCN2C(C)=O (stereo unspecified) | – | – | · | – | ·
CCNC(=O)C[C@@H]1CC[C@H]2[C@@H](COc3ccc(NC(=O)C4CCOCC4)cc3C(=O)N2C)O1 | – | · | · | – | –
COC(=O)C[C@H]1CC[C@@H]2[C@H](COc3ccc(NC(=O)c4cnccn4)cc3C(=O)N2C)O1 | 57 | · | · | – | –
C[C@H]1CCCCO[C@@H](CN(C)C(=O)CCCN(C)C)[C@@H](C)CN([C@@H](C)CO)C(=O)c2cc(NC(=O)c3ccncc3)ccc2O1 | – | · | · | – | ·
CN(C)CC#Cc1ccc([C@@H]2[C@H]3CN(C(=O)c4cccc(F)c4)CC(=O)N3[C@H]2CO)cc1 | – | · | · | – | ·
Cc1nnc(C)n1/N=C/c1cc(Br)ccc1O | · | – | – | · | –
COc1cccc(-c2ccc3c(c2)[C@@H]2[C@@H](CCN2C(=O)c2ccccc2F)[C@H](CO)N3C)c1 | – | · | · | 20 | –
Cn1c(=O)c(-c2ccccc2N)nc2ccccc21 | · | – | – | · | –
Cc1ccc(-c2c[n+](Cc3ccc(Cl)cc3)c3n2CCC3)cc1 | – | – | – | 39.6 | –
CO[C@@H]1CN(C)C(=O)c2ccc(NC(=O)C3CC3)cc2OC[C@@H](C)N(CC2CCCC2)C[C@@H]1C | – | · | · | – | –

Screening results from PubChem BioAssay.
